Screens (PubChem BioAssay)
G9a inh: qHTS Assay for Inhibitors of Histone Lysine Methyltransferase G9a; Histone-lysine N-methyltransferase EHMT2 (Homo sapiens), Q96KQ7; G9a H3K9 monomethylation, AlphaScreen, 2 h; Potency, µM (top dose mostly 102 µM), usual class: inhibitors; 350,000 compounds, 8.8% hits; further: nearly all actives have a fitted effect of over 75% in size
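Step 1: enzyme (final 20 nM) with compound, 15 min RT. Step 2: substrate peptide 500 nM and SAM 20 uM, 2 h RT. Step 3: anti-H3K9me1 antibody and AlphaScreen beads, 10 min, then plate read.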
BAZ2B inh: qHTS Assay for Inhibitors of BAZ2B | Bromodomain adjacent to zinc finger domain protein 2B (Homo sapiens), Q9UIF8 | AlphaScreen BAZ2B-H3K14Ac peptide displacement | Potency, µM (doses to about 114 µM), actives largely listed as inhibitors | 360,000 compounds, 4.4% hits; further: nearly all actives have a fitted effect of over 60% in size
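Complex of BAZ2B and biotin-H3K14Ac (50 nM apiece) forms over 30 min at RT, then faces library compounds up to 110 uM for another 30 min; AlphaScreen beads added, 20 min dark incubation, luminescence read.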
HP1b binding inh: HTS for Inhibitors of HP1-beta Chromodomain Interactions with Methylated Histone Tails; Chromobox protein homolog 1 (Homo sapiens), P83916; AlphaScreen HP1-beta / biotin-H3K9me3 peptide binding; Potency, µM (titrated, usually from 114 µM), actives largely listed as inhibitors; 390,000 compounds, 0.56% hits; AID 540317, 2011; further: nearly all actives have a fitted effect of over 70% in size
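AlphaScreen: HP1-beta (50 nM) preformed 30 min with biotin-H3(1-18)K9me3 peptide (50 nM) in PBS pH 7.4, 0.01% Tween-20. Compound added for 30 min at RT, then streptavidin donor/nickel chelate acceptor beads (10 ug/mL) for 30 min.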
JMJD2A Tudor: qHTS Assay for Inhibitors of JMJD2A-Tudor Domain | Lysine-specific demethylase 4A (Homo sapiens), O75164 | AlphaScreen JMJD2A-Tudor / H3K4me3 peptide binding | Potency, µM (series often up to 114 µM), most hits filed as inhibitors | 390,000 compounds, 4.4% hits | AID 504339, 2011; further: nearly all actives have a fitted effect of over 50% in size
12-LOX inh: Primary qHTS assay for inhibitors of human arachidonate 12S-lipoxygenase (ALOX12): Round 2; Polyunsaturated fatty acid lipoxygenase ALOX12 (Homo sapiens), P18054; purified 12hLO, xylenol orange hydroperoxide absorbance; Potency, µM (doses to about 108 µM), usual class: inhibitors; 580,000 compounds, 1.1% hits
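Hydroperoxide product was detected by ferrous iron/xylenol orange as the 573 to 405 nm absorbance ratio. Arachidonic acid at 40 uM (final) was turned over for 30 min at room temperature by 150 nM human 12hLO, pH 7.0 Hepes buffer, after 15 min compound preincubation.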
PLK1 PBD block: qHTS for Inhibitors of PLK1-PDB (polo-like kinase 1 - polo-box domain): Primary Screen. Serine/threonine-protein kinase PLK1 (Homo sapiens), P53350. Plk1 PBD binding of FITC phosphopeptide, fluorescence polarization. Potency, µM, hits mostly inhibitors. 360,000 compounds, 2.8% hits. AID 720504, 2013; further: series mostly up to about 57 µM; nearly all actives have a fitted effect of over 65% in size
Target sequence (P53350 whole entry, looked up, the tested form may be a part): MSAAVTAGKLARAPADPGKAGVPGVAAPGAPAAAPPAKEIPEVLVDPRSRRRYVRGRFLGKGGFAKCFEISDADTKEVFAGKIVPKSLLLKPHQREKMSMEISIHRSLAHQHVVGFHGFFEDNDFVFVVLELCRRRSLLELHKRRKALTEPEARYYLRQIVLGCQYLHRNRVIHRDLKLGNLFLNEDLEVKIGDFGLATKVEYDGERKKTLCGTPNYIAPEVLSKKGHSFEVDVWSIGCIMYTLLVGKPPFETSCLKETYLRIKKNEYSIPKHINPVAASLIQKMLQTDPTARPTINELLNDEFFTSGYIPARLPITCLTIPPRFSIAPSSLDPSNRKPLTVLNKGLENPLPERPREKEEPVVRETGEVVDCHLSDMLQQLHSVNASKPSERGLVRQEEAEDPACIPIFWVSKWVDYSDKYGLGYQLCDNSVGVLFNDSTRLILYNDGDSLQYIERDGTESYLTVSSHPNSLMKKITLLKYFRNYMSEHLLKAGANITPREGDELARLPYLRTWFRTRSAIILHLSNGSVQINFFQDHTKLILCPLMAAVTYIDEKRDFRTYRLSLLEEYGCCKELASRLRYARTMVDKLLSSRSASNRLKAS
Hits are given with their value; . = inactive; ? = inconclusive; / = no result given; ! = not active in a repeat; [ ] = another dose, or the depositor's remark. Shown are actives, neighbours in structure and some others; about 9% of the full set was active somewhere. The call rests on the fitted dose curve; in most records, active means well fitted curve in the direction sought with a large enough effect; inconclusive means small, poorly fitted or top-dose-only effect, or another doubt; inactive means no such curve, though single readings can be large; an effect the other way counts as inactive or inconclusive.

SMILES	G9a inh	BAZ2B inh	HP1b binding inh	JMJD2A Tudor	12-LOX inh	PLK1 PBD block
COc1ccccc1NC(=O)C(=O)NCC1COc2ccccc2O1 (configuration not stated)	.	.	.	.	.	.
CCCC1C(C#N)=C(N)Oc2n[nH]c(C(C)(C)C)c21 (configuration not stated)	?	.	.	?	.	6.7µM
CC(=O)c1c[nH]c(C(=O)Nc2ccc(N3CCCCCC3)cc2)c1	.[2.33 µM]	35µM	?	35µM	.	.
Cc1ccc(NC(=O)CCC(=O)OCc2ccc(Br)cc2)cc1	.	.	.	79µM	.	27µM
CCn1c(CCCOc2ccc(Cl)cc2Cl)n[nH]c1=S	?	.	.	.	25µM!	.
Cc1ccc(-c2ccc(CN)cc2)cc1Cl	/	/	/	/	.[12.5 µM]	/
CC(NC(=O)CCn1nc(-c2ccccc2)c2ccccc2c1=O)c1ccccc1 (configuration not stated)	/	/	/	/	.	/
COc1cccc(Nc2ncc3nc(C)c(=O)n(-c4ccccc4)c3n2)c1	.[0.501 µM]	/	/	/	.	/
CCOc1ccccc1NC(=S)N1CCN(c2ccc(O)cc2)CC1	35.5µM	.	.	?	.	.
CN(C)c1ccc(C2NC(=O)c3ccccc3N2)cc1 (configuration not stated)	/	.	.	.	.	.
O=C(CCl)Nc1ccc(N2CCCCCC2)cc1	15.8µM	?	?	50.1µM	?	.
Cc1cccc(N2CCN(CC(=O)NCC3CCCCC3)CC2)c1C	28µM	50µM	?	5µM	0.89µM	.
Cc1nc2c(C(=O)NCCC3=CCCCC3)c[nH]n2c(=O)c1Cl	.	.	.	.	?	24µM
CN1CCN(C2Cc3cc(Cl)ccc3Sc3cc(F)ccc32)CC1 (configuration not stated)	/	/	?	?	?	.
Cc1cc(C)c(/C([O-])=C(/C(=S)Nc2ccc(SC(F)F)cc2)[n+]2ccccc2)cc1C	35µM	22µM	.	?	?	.
COC(=O)c1ccc2c(=O)n(Cc3ccc4c(c3)OCO4)c(=S)[nH]c2c1	.	.	.	.	.	.
CC(=O)c1ccc(N2CCN(c3ccnc4cc(Cl)ccc34)CC2)cc1	.	?	.	.	.	.
O=C(Nc1ccccc1Cl)c1cccc(NC(=O)c2cccs2)c1	/	.	.	.	.	.
CCOC(=O)N1CCc2c(sc(NCc3sccc3C)c2C(=O)Nc2ccc(OC)cc2OC)C1	3.5µM	?	.	?	?	/
O=C(O)C1Nc2ccc(Br)cc2C2C=CCC12 (configuration not stated)	1.78µM	3.16µM	17.8µM	20µM	/	5.32µM
CC(C)(C)C(=O)NCC12C=CC(O1)C1C(=O)N(c3ccccc3)C(=O)C12 (configuration not stated)	1.6µM	.	?	56µM	.	.
Cc1cc(C)c2sc(N(CCCN(C)C)C(=O)c3ccc(Br)s3)nc2c1	?	50µM	.	?	?	.
Cc1ccc(NC(=O)C(C)N(c2ccc(C)c(C)c2)S(C)(=O)=O)cc1C (configuration not stated)	/	/	/	/	.	/
C=CCNc1nc(NCC)nc(N2CCOCC2)n1	.	.	.	.	.	.
Cc1ccc(/C(O)=C2\C(=O)C(=O)N(CCCO)C2c2ccc(F)cc2)cc1 (configuration not stated)	/	/	/	/	.	/
SMILES	G9a inh	BAZ2B inh	HP1b binding inh	JMJD2A Tudor	12-LOX inh	PLK1 PBD block
CCCOc1ccc(C2C(C(=O)c3ccc(C)o3)=C(O)C(=O)N2CCN2CCOCC2)cc1OC (configuration not stated)	?	.	.	22µM	?	.
COc1cc(/C=C2/NC(=O)NC2=O)ccc1OCc1ccc(C(=O)O)cc1	/	/	/	/	.	/
CCn1c(SC2CCOC2=O)nnc1-c1ccc(Cl)cc1 (configuration not stated)	?	.	.	.	.	.
CCN(CC)CCn1c2ccccc2c2cnc(N)c(C#N)c21	35µM	.	.	.	.	.
CCN(CC)CCN(C(=O)C1=COCCO1)c1nc2cc(C)cc(C)c2s1	.	.	.	.	.	.
Cc1nc(CS(=O)(=O)c2ccccc2)cc(Sc2ccc(Cl)cc2Cl)n1	.	.	.	.	.	.
COc1ccc(NC(=S)NN2CCOCC2)cc1OC	.	.	.	.	.	.
S=c1[nH]nc(-c2ccccn2)n1/N=C/c1ccc(Br)s1	1.3µM	13µM	.	7.9µM	?	?
CN(C)CCCn1c2c(c(SCC(=O)Nc3ccc4c(c3)OCO4)nc1=O)CCC2	.	.	.	.	.	.
COc1ccc(N2CCN(S(=O)(=O)c3ccc(Br)s3)CC2)cc1	.[2.33 µM]	.	.	.	?	.
Cc1cnc(C(=O)Nc2ccc(C)c(S(=O)(=O)N3CCCCCC3)c2)cn1	?	.	.	.	.	.
Cc1ccc(S(=O)(=O)C(CNS(=O)(=O)c2ccc(F)c(C(F)(F)F)c2)c2ccco2)cc1 (configuration not stated)	.	.	.	.	.	/
COc1ccc(CNC(=O)C2=C(C)C(=O)OC23CCCCC3)cc1	11µM	.	.	.	.	/
Cc1ccc(S(=O)(=O)n2nc(C)c(S(=O)(=O)N3CCC(C)CC3)c2C)cc1	.	.	.	79µM	.	/
COc1ccc(N2CCN(CCC(O)c3ccc4ccccc4c3)CC2)cc1 (configuration not stated)	40µM	.	?	50µM	.	.
COc1cc(NS(=O)(=O)c2ccc(N/C=C(\C#N)c3nc4cc(Cl)ccc4o3)cc2)nc(OC)n1	.	.	.	?	?	?
CCn1c(O)c(N=NC(=O)CNc2ccc(C)cc2)c2ccccc21	?	32µM	?	56µM	.	.
Cn1c(CSCc2ccc(Cl)cc2Cl)n[nH]c1=S	/	.	.	.	?	.
Cc1cccc(-n2ccnc2SCC(=O)O)c1C	.	.	.	.	.	.
Cc1cccc(NC(=O)CSc2nnc(CSc3nc(C)cc(C)n3)o2)c1	.	.	.	.	.	.
CC(C)COc1ccc(C(=O)N/C(=C/c2cccc([N+](=O)[O-])c2)C(=O)O)cc1	?	.	.	.	.	.
